Inconclusive results are not listed. Activity calls are given as the source filed them. Rule for the calls, unless noted: active = hit-call score of the fitted dose curve at least 0.9, where 1 is the maximum; inconclusive = response in the unintended direction; inactive = score below 0.9.

X-box-binding protein 1 (Homo sapiens), sequence (P17861 whole entry, looked up): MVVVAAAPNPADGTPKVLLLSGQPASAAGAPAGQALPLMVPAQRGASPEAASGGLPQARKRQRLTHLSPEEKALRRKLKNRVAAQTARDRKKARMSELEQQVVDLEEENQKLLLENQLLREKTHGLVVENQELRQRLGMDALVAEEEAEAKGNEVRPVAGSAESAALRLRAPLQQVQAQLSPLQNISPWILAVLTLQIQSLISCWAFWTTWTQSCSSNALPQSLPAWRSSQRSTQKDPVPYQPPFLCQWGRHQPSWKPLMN

In one assay the target is Steroid hormone receptor ERR1 (Homo sapiens) (UniProt P11474). The experiment in a line: ATG_ERRa_TRANS: Attagene TRANS-FACTORIAL HepG2 Assay for human Estrogen-Related Receptor alpha (ERRa) (AID 2282971). The note with it: HepG2 Attagene TRANS reporter, ERRa transactivation. An outline of the steps: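 Reporter transcript induction was quantified by RT-PCR and capillary electrophoresis of FAM-labelled, HpaI-cut products after 24 h treatment of HepG2 cells carrying transiently transfected GAL4-UAS reporter units and an exogenous ERRa-Gal4 fusion; activity scored as increase over DMSO.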
Steroid hormone receptor ERR1 (Homo sapiens), sequence (P11474 whole entry, looked up, the tested form may be a part): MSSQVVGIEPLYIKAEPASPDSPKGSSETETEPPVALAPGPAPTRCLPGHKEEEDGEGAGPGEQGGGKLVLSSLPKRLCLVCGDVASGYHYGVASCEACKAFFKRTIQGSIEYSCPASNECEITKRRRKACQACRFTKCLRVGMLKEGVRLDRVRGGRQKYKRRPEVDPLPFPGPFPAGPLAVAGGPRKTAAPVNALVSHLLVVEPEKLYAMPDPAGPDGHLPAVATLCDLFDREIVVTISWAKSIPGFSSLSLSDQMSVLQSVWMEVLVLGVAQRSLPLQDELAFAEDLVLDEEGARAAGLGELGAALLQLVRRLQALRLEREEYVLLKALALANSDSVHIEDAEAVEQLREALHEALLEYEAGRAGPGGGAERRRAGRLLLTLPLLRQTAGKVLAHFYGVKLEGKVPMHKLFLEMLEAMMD
With `O=C1OC(=O)c2c(Cl)c(Cl)c(Cl)c(Cl)c21`, the call was inactive.

Consider `C1CCCCC1`, for which the call was inactive.

Turning to `CCCCCCCC(=O)OCC(O)CO` (stereo unspecified), the outcome was inactive.

In the case of `O=C(O)c1ccc(O)cc1`, the result was inactive.

Regarding `CSCCC=O`, the call was inactive.

For `CS(=O)(=O)c1ccc(C2=C(c3ccccc3)C(=O)OC2)cc1`, the outcome was inactive.

`COc1ccccc1N=Nc1c(S(=O)(=O)O)cc2cc(S(=O)(=O)O)cc(NC(C)=O)c2c1O`: the compound was classed as inactive.

In the case of `Cc1ncc([N+](=O)[O-])n1CCO`, the outcome was inactive.

The target of the next assay is X-box-binding protein 1 (Homo sapiens) (UniProt P17861). The experiment in a line: ATG_Xbp1_CIS: Attagene CIS-FACTORIAL HepG2 Assay for human X-box Binding Protein 1 (XBP1) (AID 2282972; active = hit-call score of the fitted dose curve at least 0.9, where 1 is the maximum; inactive = score below 0.9). As to conditions: HepG2 XBP1 cis-element reporter, Attagene multiplex; actives raise or lower the signal. The procedure, abridged:
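After a 24-hour chemical exposure of HepG2 cells carrying cis-regulated reporters, reporter mRNA levels are assessed. Quantification uses RT-PCR, 6-FAM labelling and capillary electrophoresis. Gain- or loss-of-signal is fitted against DMSO.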
On to `Nc1ccc2c(O)cc(S(=O)(=O)O)cc2c1`, for which the outcome was inactive.

On to `CCc1ncc(C)[nH]1`, for which the outcome was inactive.

For the compound `CN(C)C(=S)SC(=S)N(C)C`, the outcome was inactive.

For the compound `CC(C)=CCCC(C)CCOC=O` (stereo unspecified), the compound was called inactive.

Consider `C=C(C)[C@H]1CC=C(C)C(=O)C1`, for which the result was inactive.

With `O=C1OC(=O)c2c(Cl)c(Cl)c(Cl)c(Cl)c21`, the outcome was inactive.

Turning to `C1CCCCC1`, the outcome was inactive.

Usually AC50 stands for the concentration at which the activity in the assay is half-maximal. For the compound `CC(C)(C)OC(=O)c1ccc(O)cc1`, the concentration at half-maximal activity (AC50) is 70.3 µM (active).

Consider `COc1cc(C(C)C)ccc1C`, for which the compound was called inactive.

On to `CC(C)(CO)[C@@H](O)C(=O)NCCC(=O)O`, for which the compound was called inactive.

For the compound `CCCCCCCC(=O)OCC(O)CO` (stereo unspecified), the compound was classed as inactive.

Regarding `O=C(O)c1ccc(O)cc1`, the call was inactive.

For the compound `CSCCC=O`, the call was inactive.

For the compound `CC(C)C(OC(=O)c1ccccc1)C(C)(C)COC(=O)c1ccccc1` (stereo unspecified), the compound was classed as inactive.

With `COc1ccccc1N=Nc1c(S(=O)(=O)O)cc2cc(S(=O)(=O)O)cc(NC(C)=O)c2c1O`, the result was inactive.

`CCCC(=O)OCCc1ccccc1`: the outcome was inactive.

As to `CSc1c(Cl)c(Cl)c(Cl)c(Cl)c1Cl`, the half-maximal activity concentration (AC50) is 136 µM (active).

For the compound `CCC(Cl)C(Cl)C(Cl)CC(Cl)C(Cl)C(C)Cl` (stereo unspecified), the outcome was inactive.

With `OCC#CCO`, the compound was classed as inactive.

For `CCCC[O][Al]([O]CCCC)[O]CCCC`, the compound was classed as inactive.

As to `O=C(CC(=O)c1ccccc1)c1ccccc1`, the half-maximal activity concentration (AC50) was 45.1 µM (active).

For the compound `CN(C)C(=O)Nc1ccc(Oc2ccc(Cl)cc2)cc1`, the compound was classed as inactive.

Regarding `Cc1ncc([N+](=O)[O-])n1CCO`, the compound was classed as inactive.

Consider `CCCCCCC(=O)c1ccccc1`, for which the result was inactive.

`O=C1OC[C@H](Cc2cccc(O)c2)[C@H]1Cc1cccc(O)c1`: the compound was classed as inactive.

Tested on in a further assay: not listed separately
As to the kind of experiment: ATG_M_19_TRANS: Attagene TRANS-FACTORIAL HepG2 Assay for M19 Transcription Factor (Internal Marker) (AID 2282974). The note with it: HepG2 Attagene TRANS-FACTORIAL M19 internal marker reporter. The procedure, abridged:
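Multiplexed TRANS format: HepG2 liver cells bearing transient GAL4-UAS reporter units, chemical treatment 24 h, reporter transcripts quantified by RT-PCR plus capillary electrophoresis. DMSO defines baseline.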
As to `O=P(O)(O)O`, the result was inactive.

As to `CC1(C)O[C@@H]2C[C@H]3[C@@H]4CCC5=CC(=O)C=C[C@]5(C)[C@@]4(F)[C@@H](O)C[C@]3(C)[C@]2(C(=O)CO)O1`, the call was inactive.

For the compound `CN(C)C(=S)SC(=S)N(C)C`, the outcome was inactive.

With `CCOC(=O)[C@@H](C)Oc1ccc(Oc2nc3ccc(Cl)cc3o2)cc1`, the result was inactive.

As for `O=C1OC(=O)c2c(Cl)c(Cl)c(Cl)c(Cl)c21`, the compound was called inactive.

Regarding `C[C@H](CCC(=O)NCC(=O)O)[C@H]1CC[C@H]2[C@@H]3[C@H](O)C[C@@H]4C[C@H](O)CC[C@]4(C)[C@H]3C[C@H](O)[C@]12C`, the call was inactive.

Regarding `C1CCCCC1`, the compound was classed as inactive.

In the case of `CCC(=O)OCCOc1ccccc1`, the compound was called inactive.

For the compound `COc1ccc(CCO)cc1`, the compound was called inactive.

Consider `CCCCC(CC)C(=O)OC(C)C` (stereo unspecified), for which the outcome was inactive.

As for `CCCCCCCC(=O)OCC(O)CO` (stereo unspecified), the result was inactive.

In the case of `O=C(O)c1ccc(O)cc1`, the call was inactive.

With `CS(=O)(=O)c1ccc(C2=C(c3ccccc3)C(=O)OC2)cc1`, the compound was called inactive.

In the case of `CC(C)C(OC(=O)c1ccccc1)C(C)(C)COC(=O)c1ccccc1` (stereo unspecified), the outcome was inactive.

Take `CCCC(C)C(O)CC` (stereo unspecified): the compound was called inactive.

As to `CC(=O)O[C@@H]1C[C@@H]2CC[C@@]1(C)C2(C)C`, the call was inactive.

Turning to `COc1ccccc1N=Nc1c(S(=O)(=O)O)cc2cc(S(=O)(=O)O)cc(NC(C)=O)c2c1O`, the call was inactive.

For the compound `CCCCCCC(=O)c1ccccc1`, the outcome was inactive.

Values taken from PubChem BioAssay (EPA / NIEHS).
